Records with an inconclusive call do not appear. The source made the active and inactive calls. Calls come from the whole dose curve; as a rule, active = well fitted curve in the direction sought with a large enough effect; inconclusive = small, poorly fitted or top-dose-only effect, or another doubt; inactive = no such curve, though single readings can be large; an effect the other way counts as inactive or inconclusive. Non-standard residues stand in square brackets, D forms with d. Residues, ends and D or L forms follow the SMILES beside them. *: point of attachment. Nva = CCC[C@H](N)C(=O)O; Cbz = O=C(OCc1ccccc1)*
Legend:
[1] = qHTS of pediatric cancer cell lines to identify multiple opportunities for drug repurposing: Primary screen for Rh18 cells (AID 1347102); note: nearly all actives have a fitted effect of over 65% in size
In short: (§1)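 Cells (500-1,000/well) in growth media were settled 5 h at 37 degrees C, then given compounds for 48 h. Viability was read as CellTiter-Glo luminescence. Primary runs used MIPE at 11 points (0.78 nM-46 µM) and NPC at 8 points (0.59 nM-46 µM); follow-ups used 11 points.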

[2] = qHTS of pediatric cancer cell lines to identify multiple opportunities for drug repurposing: Primary screen for OHS-50 cells (AID 1347103); note: nearly all actives have a fitted effect of over 40% in size
In short: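 Cells (500-1,000/well) rested 5 h, then received compounds for 48 h; metabolically active cells were measured by CellTiter-Glo luminescence. Final concentrations spanned up to 46 µM (MIPE, 11-point) or 0.59 nM-46 µM (NPC, 8-point) in primary screens, 11-point in follow-ups.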

[3] = qHTS of pediatric cancer cell lines to identify multiple opportunities for drug repurposing: Primary screen for RD cells (AID 1347104); note: nearly all actives have a fitted effect of over 55% in size
In short: (§2)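 Cells seeded at 500-1,000 cells/well in growth media, rested 5 hours at 37 degrees C, 5% CO2, then dosed; MIPE compounds at 11-point (from 0.78 nM) and NPC at 8-point (from 0.59 nM) final concentrations. Viability by CellTiter-Glo luminescence after 48 hours.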

[4] = qHTS of pediatric cancer cell lines to identify multiple opportunities for drug repurposing: Primary screen for MG 63 (6-TG R) cells (AID 1347105); note: nearly all actives have a fitted effect of over 50% in size
In short: as §2

[5] = qHTS of pediatric cancer cell lines to identify multiple opportunities for drug repurposing: Primary screen for control Hh wild type fibroblast cells (AID 1347106); note: nearly all actives have a fitted effect of over 55% in size;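 for activity change, negative = cytotoxic: a drop in luminescence marks cytotoxicity and a rise apparent proliferation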
In short: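 Viability after 48 h compound treatment at 37C, 500-1,000 cells/well, read as ATP luminescence with CellTiter-Glo. Primary screens used 11-point (MIPE, 0.78 nM-46 µM) or 8-point (NPC, 0.59 nM-46 µM) final concentrations; follow-up screens used 11-point dilutions.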

[6] = qHTS of pediatric cancer cell lines to identify multiple opportunities for drug repurposing: Primary screen for Rh30 cells (AID 1347107); note: nearly all actives have a fitted effect of over 75% in size
In short: as §1

[7] = qHTS of pediatric cancer cell lines to identify multiple opportunities for drug repurposing: Primary screen for Rh41 cells (AID 1347108); note: nearly all actives have a fitted effect of over 70% in size;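 for activity change, negative = cytotoxic: luminescence drop marks cytotoxic hits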
In short: as §2

[8] = qHTS of pediatric cancer cell lines to identify multiple opportunities for drug repurposing: Confirmatory screen for NB1643 cells (AID 1347109); note: nearly all actives have a fitted effect of over 45% in size
In short: as §1

[9] = qHTS of pediatric cancer cell lines to identify multiple opportunities for drug repurposing: Confirmatory screen for A673 cells (AID 1347110);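 note: cells exposed to compound for 48 h before the viability read; nearly all actives have a fitted effect of over 65% in size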
In short: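 Concentration-response curves came straight from titrations: 11 points (0.78 nM to 46 µM) for MIPE and several concentrations (0.59 nM to 46 µM) for NPC in primary, 11 points in follow-up. Readout: ATP luminescence at 48 h.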

[10] = qHTS of pediatric cancer cell lines to identify multiple opportunities for drug repurposing: Confirmatory screen for SK-N-MC cells (AID 1347111);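 note: cells exposed to compound for 48 h before the readout; nearly all actives have a fitted effect of over 70% in size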
In short: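 Metabolically active cells were quantified by ATP-dependent luminescence (CellTiter-Glo, 15 min at room temperature) following 48 h treatment. Cells had been plated at 500-1,000 per well and settled for 5 h beforehand.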

[11] = qHTS of pediatric cancer cell lines to identify multiple opportunities for drug repurposing: Confirmatory screen for BT-12 cells (AID 1347112); note: nearly all actives have a fitted effect of over 55% in size
In short: as §1

[12] = qHTS of pediatric cancer cell lines to identify multiple opportunities for drug repurposing: Confirmatory screen for LAN-5 cells (AID 1347113); note: nearly all actives have a fitted effect of over 65% in size
In short: as §1

[13] = qHTS of pediatric cancer cell lines to identify multiple opportunities for drug repurposing: Confirmatory screen for DAOY cells (AID 1347114); note: nearly all actives have a fitted effect of over 65% in size
In short: (§3)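 Viability measured as metabolically active cells via CellTiter-Glo luminescence following 48 hours of compound exposure, 11-point dilutions in confirmatory testing. 500-1,000 cells/well plated 5 hours before dosing; controls were DMSO and 2.3 µM bortezomib.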

[14] = qHTS of pediatric cancer cell lines to identify multiple opportunities for drug repurposing: Confirmatory screen for NB-EBc1 cells (AID 1347115);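 note: cells exposed to compound for 48 h before the viability read; nearly all actives have a fitted effect of over 45% in size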
In short: as §1

[15] = qHTS of pediatric cancer cell lines to identify multiple opportunities for drug repurposing: Confirmatory screen for BT-37 cells (AID 1347117); conditions: BT-37 pediatric cancer cells, viability; activity change, negative = cytotoxic: at 45.9 µM (top of the series); note: nearly all actives have a fitted effect of over 55% in size
In short: as §1

[16] = qHTS of pediatric cancer cell lines to identify multiple opportunities for drug repurposing: Confirmatory screen for TC32 cells (AID 1347118)
In short: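 Measured quantity: luminescence from CellTiter-Glo, reflecting metabolically active TC32 cells following 48 h of compound. Curves came straight from multi-point titrations, with 8 or 11 points in primary and 11 in confirmatory screening.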

[17] = qHTS of pediatric cancer cell lines to identify multiple opportunities for drug repurposing: Confirmatory screen for MG 63 (6-TG R) cells (AID 1347119); note: nearly all actives have a fitted effect of over 55% in size
In short: as §1

[18] = qHTS of pediatric cancer cell lines to identify multiple opportunities for drug repurposing: Confirmatory screen for control Hh wild type fibroblast cells (AID 1347121); note: nearly all actives have a fitted effect of over 70% in size
In short: as §1

[19] = qHTS of pediatric cancer cell lines to identify multiple opportunities for drug repurposing: Confirmatory screen for SJ-GBM2 cells (AID 1347116); note: nearly all actives have a fitted effect of over 60% in size
In short: as §3

[20] = qHTS of pediatric cancer cell lines to identify multiple opportunities for drug repurposing: Confirmatory screen for U-2 OS cells (AID 1347122); note: nearly all actives have a fitted effect of over 65% in size
In short: as §1
Potency is the fitted concentration of half-maximal effect.

CCC[C@@H](C=O)NC(=O)[C@H](CC(C)C)NC(=O)[C@H](CC(C)C)NC(=O)OCc1ccccc1 (Cbz-Leu-Leu-[Nva]-aldehyde)
Potency [1]: 2350 nM (active)
Potency [2]: 1530 nM (active)
Potency [3]: 935 nM (active)
Potency [4]: 935 nM (active)
Potency [5]: 5260 nM (active)
Potency [6]: 4690 nM (active)
Potency [7]: 2350 nM (active)
Potency [8]: 1650 nM (active)
Potency [9]: 1170 nM (active)
Potency [10]: 414 nM (active)
Potency [11]: 2930 nM (active)
Potency [12]: 1470 nM (active)
Potency [13]: 1170 nM (active)
Potency [14]: 2330 nM (active)
Potency [15]: 1170 nM (active)
Potency [16]: 1470 nM (active)
Potency [17]: 827 nM (active)
Potency [18]: 7370 nM (active)

CNC(=O)c1ccc(Nc2cc(Nc3ccccc3S(=O)(=O)C(C)C)c3cc[nH]c3n2)nc1
Potency [1]: 9350 nM (active)
Potency [2]: 544 nM (active)
Potency [3]: 5900 nM (active)
Potency [4]: 5900 nM (active)
Potency [5]: inactive
Potency [7]: 5900 nM (active)
Potency [9]: 1170 nM (active)
Potency [10]: 2610 nM (active)
Potency [11]: 13100 nM (active)
Potency [12]: 2930 nM (active)
Potency [13]: 5850 nM (active)
Potency [14]: 5850 nM (active)
Potency [19]: 10400 nM (active)
Potency [15]: 6570 nM (active)
Potency [16]: 1850 nM (active)
Potency [17]: 1040 nM (active)
Potency [18]: 13100 nM (active)

C=C1C[C@@]2(O)O[C@@]3(C[C@H]2C(C)C)[C@H](C)CC[C@H]13
Potency [1]: inactive
Potency [2]: inactive
Potency [3]: inactive
Potency [4]: inactive
Potency [6]: inactive
Potency [7]: inactive

CC(C)N1[N]C(=C2C=c3cc(O)ccc3=N2)c2c(N)ncnc21
Potency [1]: 5900 nM (active)
Potency [2]: 273 nM (active)
Potency [3]: 1660 nM (active)
Potency [4]: 1180 nM (active)
Potency [6]: 5900 nM (active)
Potency [7]: 1050 nM (active)
Potency [8]: 10400 nM (active)
Potency [9]: 4140 nM (active)
Potency [10]: 2330 nM (active)
Potency [11]: 13100 nM (active)
Potency [12]: 2930 nM (active)
Potency [13]: 5220 nM (active)
Potency [14]: 4140 nM (active)
Potency [19]: 4140 nM (active)
Potency [15]: 1310 nM (active)
Potency [17]: 414 nM (active)

Nc1cccc2c1C(=O)N(C1CCC(=O)NC1=O)C2=O (stereo unspecified)
Potency [1]: inactive
Potency [2]: inactive
Potency [3]: inactive
Potency [4]: inactive
Potency [6]: inactive

COc1cccc2c1C(=O)c1c(O)c3c(c(O)c1C2=O)C[C@@](O)(C(=O)CO)C[C@@H]3O[C@H]1C[C@H](N)[C@@H](O)[C@H](C)O1
Potency [1]: 469 nM (active)
Potency [2]: 611 nM (active)
Potency [3]: 935 nM (active)
Potency [4]: 1480 nM (active)
Potency [6]: inactive
Potency [7]: 662 nM (active)
Potency [8]: 165 nM (active)
Potency [9]: 293 nM (active)
Potency [10]: 165 nM (active)
Potency [11]: 585 nM (active)
Potency [12]: 165 nM (active)
Potency [13]: 1470 nM (active)
Potency [15]: 117 nM (active)
Potency [16]: 131 nM (active)

CCS(=O)(=O)Nc1ccc2[nH]c(O)c(C(=Nc3ccc(CN4CCCCC4)cc3)c3ccccc3)c2c1
Potency [1]: 4180 nM (active)
Potency [2]: 1530 nM (active)
Potency [3]: 469 nM (active)
Potency [4]: 5900 nM (active)
Potency [5]: inactive
Potency [7]: 743 nM (active)
Potency [8]: 65.7 nM (active)
Potency [9]: 928 nM (active)
Potency [10]: 73.7 nM (active)
Potency [11]: 18500 nM (active)
Potency [12]: 185 nM (active)
Potency [13]: 16500 nM (active)
Potency [14]: 4650 nM (active)
Potency [19]: 14700 nM (active)
Potency [15]: 16500 nM (active)
Potency [17]: 329 nM (active)

COc1cc2c(Nc3ccc(Cl)c(Cl)c3F)ncnc2cc1OCC1C[C@@H]2CN(C)C[C@H]2C1
Potency [1]: 18700 nM (active)
Potency [2]: 4850 nM (active)
Potency [3]: 16600 nM (active)
Potency [4]: 14800 nM (active)
Potency [5]: 20900 nM (active)
Potency [7]: 9350 nM (active)

CON=C(C(=O)N[C@@H]1C(=O)N2C(C(=O)O)=C(CSC(=O)c3ccco3)CS[C@H]12)c1csc(N)n1
Potency [1]: inactive
Potency [2]: inactive
Potency [3]: inactive
Potency [4]: inactive
Potency [5]: inactive
Potency [7]: inactive

CC(C=CC(=O)NO)=C[C@@H](C)C(=O)c1ccc(N(C)C)cc1
Potency [1]: 526 nM (active)
Potency [2]: 863 nM (active)
Potency [3]: 1320 nM (active)
Potency [4]: 2350 nM (active)
Potency [5]: 10500 nM (active)
Potency [6]: 7430 nM (active)
Potency [7]: 1480 nM (active)
Potency [9]: 827 nM (active)
Potency [10]: 185 nM (active)
Potency [11]: 2930 nM (active)
Potency [12]: 414 nM (active)
Potency [13]: 2330 nM (active)
Potency [14]: 585 nM (active)
Potency [15]: 827 nM (active)
Potency [17]: 1170 nM (active)
Potency [18]: 6570 nM (active)
Potency [20]: 657 nM (active)

O=C(O)C(=O)Nc1cccc(C2=NN=N[N]2)c1
Potency [1]: inactive
Potency [2]: inactive
Potency [3]: inactive
Potency [4]: inactive
Potency [6]: inactive
Potency [7]: inactive

Cc1cnc(Nc2ccc(CN3CCOCC3)cc2)nc1Nc1cccc(S(=O)(=O)NC(C)(C)C)c1
Potency [1]: 3720 nM (active)
Potency [2]: 2170 nM (active)
Potency [3]: 6620 nM (active)
Potency [4]: 3720 nM (active)
Potency [5]: 11800 nM (active)
Potency [7]: 3320 nM (active)
Potency [8]: 5850 nM (active)
Potency [9]: 13100 nM (active)
Potency [10]: 5220 nM (active)
Potency [12]: 14700 nM (active)
Potency [14]: 10400 nM (active)
Potency [15]: 4650 nM (active)
Potency [17]: 4140 nM (active)
Potency [20]: 4650 nM (active)
